# Laboratory results: PubChem BioAssay (EPA / NIEHS)
# Active and inactive are the calls of the source. The calls were made as follows: active = hit-call score of the fitted dose curve at least 0.9, where 1 is the maximum; inactive = score below 0.9.
# Experiments:
# [1] = APR_HepG2_CellLoss_72hr: Apredica 72-hour HepG2 Assay for Cell Loss (AID 2282915); details: high-content imaging
# Procedure, shortened: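 Cell number comes from Hoechst 33342-labelled nuclei, imaged at 20x after 3.7% formaldehyde fixation. Dosing was 0.39–200 uM, ten concentrations in duplicate, 0.5% DMSO final, for 72 h. Bidirectional fit relative to DMSO baseline.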
# [2] = APR_HepG2_P-H2AX_72hr: Apredica 72-hour HepG2 Assay for H2AX Phosphorylation (AID 2282916); details: imaging, actives raise or lower the signal;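 also: phospho-histone H2A.x immunostain intensity per cell marking DNA damage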
# Procedure, shortened: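 HepG2 cells treated 72 h at 0.39–200 uM, 0.5% DMSO final, duplicates. Formaldehyde-fixed, Triton-permeabilised, immunostained for phospho-H2A.x with Hoechst; fluorescence imaged at 20x, bidirectional fit versus DMSO.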
# [3] = APR_HepG2_MitoMembPot_72hr: Apredica 72-hour HepG2 Assay for Mitochondrial Membrane Potential (AID 2282917); details: imaging, actives raise or lower the signal
# Procedure, shortened: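 Membrane potential read by MitoTracker Red CMXRos (250 nM, 30 min, pre-fixation) fluorescence imaging of HepG2 after 72 hr exposure. Ten concentrations, 0.39–200 uM, duplicate wells, 0.5% DMSO; fitted in both directions against DMSO baseline.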
# [4] = APR_HepG2_MitoticArrest_72hr: Apredica 72-hour HepG2 Assay for Mitotic Arrest (AID 2282918); details: high-content imaging, actives raise or lower the signal
# Procedure, shortened: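 Using high-content imaging of fixed HepG2 cells, phospho-histone H3 signal was measured following a 72 hr incubation with ten-point compound dilutions up to 200 uM. DMSO served as the negative control and baseline for bidirectional curve fitting.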
# [5] = APR_HepG2_MicrotubuleCSK_72hr: Apredica 72-hour HepG2 Assay for Microtubule CSK Stabilty (AID 2282919); details: HepG2 microtubule cytoskeleton, high-content imaging, actives raise or lower the signal
# Procedure, shortened: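 Read-out is tubulin fluorescence intensity from high-content imaging of HepG2 cells, with nuclei identified by Hoechst 33342. Treatment lasts 72 h at 0.39–200 uM, and curves are fitted bidirectionally against the DMSO negative control.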
# [6] = APR_HepG2_P-H2AX_24hr: Apredica 24-hour HepG2 Assay for H2AX Phosphorylation (AID 2282920); details: high-content imaging, actives raise or lower the signal
# Procedure, shortened: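 Human HepG2 liver cells, treated 24 hr with test chemicals (0.39–200 uM, final DMSO 0.5% v/v), are fixed and co-stained for phospho-H2A.x and c-Jun with Hoechst. Imaged intensity is fitted in both directions against DMSO controls.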
# [7] = APR_HepG2_StressKinase_72hr: Apredica 72-hour HepG2 Assay for Stress Kinase (AID 2282921); details: HepG2 stress kinase (phospho-c-Jun) imaging, actives raise or lower the signal
# Procedure, shortened: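 HepG2 cells treated 72 hr with 0.39–200 uM compound, 0.5% v/v DMSO, duplicate wells. After formaldehyde fixation and Triton permeabilization, stained with anti-phospho-c-Jun (1:500) and Cy3 secondary, imaged at 20x. Fitted in both directions against DMSO.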
# [8] = APR_HepG2_StressKinase_24hr: Apredica 24-hour HepG2 Assay for Stress Kinase (AID 2282922); details: HepG2 stress kinase (phospho-c-Jun) imaging, actives raise or lower the signal
# Procedure, shortened: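 HepG2, 24 hr dosing, 0.39–200 uM in duplicate, 0.5% DMSO; formaldehyde fix (3.7%), 0.5% Triton X-100; anti-phospho-c-Jun + Cy3 secondary, Hoechst counterstain; ArrayScan imaging; bidirectional curve fit vs DMSO baseline.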
# [9] = APR_HepG2_p53Act_72hr: Apredica 72-hour HepG2 Assay for p53 Activation (AID 2282923); details: high-content imaging, actives raise or lower the signal;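 also: average cellular p53 protein immunofluorescence intensity in HepG2 cells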
# Procedure, shortened: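 HepG2 cells exposed 72 h to 0.39–200 uM in 0.5% DMSO, duplicates. Fixed, permeabilized cells immunostained for p53 (Cy5) with Hoechst; imaged at 20x, fluorescence analyzed bidirectionally against DMSO.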
# [10] = APR_HepG2_MitoMass_72hr: Apredica 72-hour HepG2 Assay for Mitochondrial Mass (AID 2282924); details: high-content imaging, actives raise or lower the signal;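 also: MitoTracker Red CMXRos stain intensity per cell imaged as mitochondrial mass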
# Procedure, shortened: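 HepG2, 72 hr cmpd, 10 conc 0.39–200 uM in dup, DMSO 0.5% v/v. MitoTracker Red CMXRos 250 nM 30 min pre-fix; formaldehyde 3.7% fix 30 min RT. HCS imaging, gain/loss fit vs DMSO.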
# [11] = APR_HepG2_NuclearSize_72hr: Apredica 72-hour HepG2 Assay for Nuclear Size (AID 2282925); details: high-content imaging, actives raise or lower the signal
# Procedure, shortened: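 HepG2; cpd 0.39–200 uM, 10 conc, duplicate; 72 h; DMSO 0.5% v/v; fix 3.7% formaldehyde 30 min RT; Triton permeabilization; Hoechst 2 ug/mL; HCS imaging 20x; nuclear diameter; gain/loss fit vs DMSO.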
# [12] = ATG_CRE_CIS: Attagene CIS-FACTORIAL HepG2 Assay for human cAMP Responsive Element (CRE) binding protein 3 (AID 2282926); details: HepG2 CRE cis-reporter, Attagene multiplexed mRNA; actives raise or lower the signal
# Procedure, shortened: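 Transfected HepG2 were treated for 24 hours, then RNA was extracted and reporter cDNA amplified with sequence-specific primers. Labelled fragments were separated by capillary electrophoresis, and the CRE signal was fitted bidirectionally with DMSO as baseline.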
# [13] = ATG_CMV_CIS: Attagene CIS-FACTORIAL HepG2 Assay for human CMV (Internal Marker) (AID 2282928); details: HepG2 CMV promoter reporter, transcription factor profiling; actives raise or lower the signal;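 also: endpoint acts as a background internal control marker rather than a target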
# Procedure, shortened: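 HepG2 cells transiently transfected with multiple cis-regulated reporter units; 24 h compound exposure. Reporter mRNA quantified by RT-PCR, 6-FAM primer-extension labeling, HpaI digestion and capillary electrophoresis; bidirectional fitting against DMSO baseline.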
# [14] = ATG_DR4_LXR_CIS: Attagene CIS-FACTORIAL HepG2 Assay for human Liver X Receptor (LXR), DR4 submotif (AID 2282929); details: HepG2 Attagene DR4 cis-reporter, mRNA transcription; actives raise or lower the signal
# Procedure, shortened: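 After transient transfection with multiplexed cis-promoter reporter units, HepG2 cells received test chemicals for 24 h. Reporter mRNA induction, detected by fluorescence after RT-PCR and capillary electrophoresis, was scored relative to DMSO.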
# [15] = molecular target: Aryl hydrocarbon receptor (Homo sapiens) (UniProt P35869); test: ATG_Ahr_CIS: Attagene CIS-FACTORIAL HepG2 Assay for human Aryl Hydrocarbon Receptor (Ahr) (AID 2282930); details: HepG2 AhR cis-factorial reporter transcription; actives raise or lower the signal
# Procedure, shortened: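 HepG2, transient MRTU (cis) transfection, 24 h exposure. RNA → cDNA → PCR → 6-FAM primer extension → HpaI 2 h 37 C → CE. Fit: bidirectional, DMSO baseline.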
# [16] = ATG_AP_1_CIS: Attagene CIS-FACTORIAL HepG2 Assay for human Activator Protein 1 (AP-1) (AID 2282931); details: HepG2 Attagene cis-factorial AP-1 reporter mRNA; actives raise or lower the signal
# Procedure, shortened: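 After 24 h incubation with test chemical, RNA from transfected HepG2 cells was reverse-transcribed, amplified, fluorescently labelled and digested before capillary electrophoresis. Reporters were driven by cis-regulatory promoters; activity fitted bidirectionally versus DMSO.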
# [17] = ATG_AP_2_CIS: Attagene CIS-FACTORIAL HepG2 Assay for human Activator Protein 2 (AP-2) (AID 2282932); details: HepG2 AP-2 cis-reporter, Attagene transcription factor profiling; actives raise or lower the signal
# Procedure, shortened: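 HepG2, transient MRTU transfection, cis-regulated reporters; 24 h compound exposure; RNA isolated, RT-PCR, 6-FAM labelling, HpaI digest, CE fluorescence. DMSO = negative control/baseline, bidirectional fit.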
# [18] = ATG_BRE_CIS: Attagene CIS-FACTORIAL HepG2 Assay for human Bone Morphogenetic Protein (BMP) Response Element (BRE) (AID 2282933); details: HepG2 BMP response element reporter, Attagene transcription factor profiling; actives raise or lower the signal
# Procedure, shortened: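 Fluorescence-labelled reporter cDNA fragments, separated by capillary electrophoresis, gave the signal for this component of a 52-readout multiplex. HepG2 cells were transfected, exposed to chemicals for 24 h, and compared with DMSO using bidirectional fitting.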
# [19] = molecular target: Retinoic acid receptor alpha (Homo sapiens) (UniProt P10276); test: ATG_DR5_RAR_CIS: Attagene CIS-FACTORIAL HepG2 Assay for human Retinoic Acid Receptor Alpha (RARE), DR5 submotif (AID 2282934); details: HepG2 Attagene cis-factorial RARE DR5 reporter, mRNA; actives raise or lower the signal
# Procedure, shortened: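 HepG2, transient cis-reporter transfection, 24 h exposure. mRNA readout: RT-PCR, FAM label, HpaI cut, capillary electrophoresis. DMSO baseline, gain/loss fitting.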
# [20] = molecular target: CCAAT/enhancer-binding protein beta (Homo sapiens) (UniProt P17676); test: ATG_C_EBP_CIS: Attagene CIS-FACTORIAL HepG2 Assay for human CCAAT/Enhancer Binding Protein (C/EBP) beta (AID 2282927); details: HepG2 Attagene cis-factorial transcription factor reporter; actives raise or lower the signal
# Procedure, shortened: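 Changes in reporter mRNA, rather than exogenous chimeric receptor activity, reflect native C/EBP signalling in transfected HepG2 cells dosed for 24 h; transcripts are detected by RT-PCR and capillary electrophoresis.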
# Sequence of Aryl hydrocarbon receptor (Homo sapiens) (P35869 whole entry, looked up): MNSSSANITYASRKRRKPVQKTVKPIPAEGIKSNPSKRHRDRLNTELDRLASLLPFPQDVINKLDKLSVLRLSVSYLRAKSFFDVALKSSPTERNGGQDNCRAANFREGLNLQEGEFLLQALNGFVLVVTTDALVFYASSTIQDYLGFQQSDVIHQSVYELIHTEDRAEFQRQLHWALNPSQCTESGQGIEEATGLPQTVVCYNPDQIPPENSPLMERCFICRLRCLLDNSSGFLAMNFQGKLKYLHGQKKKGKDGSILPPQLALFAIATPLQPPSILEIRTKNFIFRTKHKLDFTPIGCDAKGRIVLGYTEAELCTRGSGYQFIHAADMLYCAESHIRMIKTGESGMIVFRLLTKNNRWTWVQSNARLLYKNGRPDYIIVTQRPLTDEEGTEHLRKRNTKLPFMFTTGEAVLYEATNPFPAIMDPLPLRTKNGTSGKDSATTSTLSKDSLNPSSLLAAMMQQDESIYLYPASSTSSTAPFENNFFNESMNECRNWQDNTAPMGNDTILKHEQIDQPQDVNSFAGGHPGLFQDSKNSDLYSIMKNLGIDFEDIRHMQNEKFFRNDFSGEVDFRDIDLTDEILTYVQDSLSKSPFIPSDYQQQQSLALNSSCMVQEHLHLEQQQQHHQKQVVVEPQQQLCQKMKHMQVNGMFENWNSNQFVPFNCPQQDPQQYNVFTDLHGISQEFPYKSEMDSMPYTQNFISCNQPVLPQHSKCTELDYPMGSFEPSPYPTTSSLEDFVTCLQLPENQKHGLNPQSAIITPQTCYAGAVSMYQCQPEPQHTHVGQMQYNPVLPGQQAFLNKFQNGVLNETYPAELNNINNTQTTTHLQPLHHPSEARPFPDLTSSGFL
# Sequence of CCAAT/enhancer-binding protein beta (Homo sapiens) (P17676 whole entry, looked up): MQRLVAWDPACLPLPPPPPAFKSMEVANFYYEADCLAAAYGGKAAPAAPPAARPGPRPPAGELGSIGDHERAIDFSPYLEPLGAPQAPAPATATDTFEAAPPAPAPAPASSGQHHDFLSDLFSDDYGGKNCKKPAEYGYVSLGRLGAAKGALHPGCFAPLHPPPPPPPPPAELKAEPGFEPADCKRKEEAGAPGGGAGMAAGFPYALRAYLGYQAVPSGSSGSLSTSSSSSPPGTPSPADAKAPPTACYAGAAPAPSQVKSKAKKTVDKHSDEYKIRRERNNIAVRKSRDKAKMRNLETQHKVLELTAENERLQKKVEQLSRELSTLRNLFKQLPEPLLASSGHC
# Sequence of Retinoic acid receptor alpha (Homo sapiens) (P10276 whole entry, looked up): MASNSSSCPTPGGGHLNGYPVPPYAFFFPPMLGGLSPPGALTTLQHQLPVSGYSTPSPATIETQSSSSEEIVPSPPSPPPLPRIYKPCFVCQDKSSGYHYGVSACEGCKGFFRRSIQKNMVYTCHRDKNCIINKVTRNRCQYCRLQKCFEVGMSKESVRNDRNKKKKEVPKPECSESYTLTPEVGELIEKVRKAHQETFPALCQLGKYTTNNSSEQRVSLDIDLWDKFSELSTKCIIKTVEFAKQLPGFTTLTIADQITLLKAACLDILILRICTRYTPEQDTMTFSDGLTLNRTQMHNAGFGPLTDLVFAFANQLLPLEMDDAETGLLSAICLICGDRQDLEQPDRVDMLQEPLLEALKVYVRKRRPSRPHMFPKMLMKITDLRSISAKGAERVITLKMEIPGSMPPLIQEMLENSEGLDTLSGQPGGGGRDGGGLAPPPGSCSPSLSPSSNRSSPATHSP
smiles,measurement,setting,value
CCOc1ccc2c(c1)C(C)=CC(C)(C)N2,AC50,[1],103 µM (active)
same,AC50,[2],92.7 µM (active)
same,outcome,[3],inactive
same,AC50,[4],78.2 µM (active)
same,outcome,[5],inactive
same,AC50,[6],72.7 µM (active)
same,outcome,[7],inactive
same,outcome,[8],inactive
same,AC50,[9],76.1 µM (active)
same,outcome,[10],inactive
same,outcome,[11],inactive
same,outcome,[12],inactive
same,AC50,[13],69.4 µM (active)
same,AC50,[14],175 µM (active)
same,outcome,[15],inactive
same,AC50,[16],100 µM (active)
same,outcome,[17],inactive
same,outcome,[18],inactive
same,outcome,[19],inactive
CCCCc1ccc2c(n1)[C@@H](c1ccc(OC)cc1C[C@H](C)C(=O)O)[C@H](C(=O)O)[C@H]2c1ccc2c(c1)OCO2,outcome,[1],inactive
same,outcome,[2],inactive
same,outcome,[3],inactive
same,outcome,[4],inactive
same,outcome,[5],inactive
same,outcome,[6],inactive
same,outcome,[7],inactive
same,outcome,[8],inactive
same,outcome,[9],inactive
same,outcome,[11],inactive
same,outcome,[13],inactive
same,outcome,[14],inactive
same,outcome,[15],inactive
same,outcome,[16],inactive
same,outcome,[17],inactive
same,outcome,[18],inactive
Cc1cc(=O)[nH]c(=S)[nH]1,outcome,[1],inactive
same,outcome,[2],inactive
same,outcome,[3],inactive
same,outcome,[4],inactive
same,outcome,[5],inactive
same,outcome,[6],inactive
same,outcome,[7],inactive
same,outcome,[8],inactive
same,outcome,[9],inactive
same,outcome,[10],inactive
same,outcome,[20],inactive
same,outcome,[13],inactive
same,outcome,[14],inactive
same,outcome,[15],inactive
same,outcome,[16],inactive
same,outcome,[17],inactive
CCCCCCCC=O,outcome,[1],inactive
same,outcome,[2],inactive
same,outcome,[3],inactive
same,outcome,[4],inactive
same,outcome,[5],inactive
same,outcome,[6],inactive
same,outcome,[7],inactive
same,outcome,[8],inactive
same,outcome,[9],inactive
same,outcome,[10],inactive
same,outcome,[12],inactive
same,outcome,[20],inactive
same,outcome,[13],inactive
same,outcome,[14],inactive
same,outcome,[15],inactive
same,outcome,[16],inactive
same,outcome,[17],inactive
COc1ccc(C)cc1N,outcome,[1],inactive
same,outcome,[2],inactive
same,outcome,[3],inactive
same,outcome,[4],inactive
same,outcome,[5],inactive
same,outcome,[6],inactive
same,outcome,[7],inactive
same,outcome,[8],inactive
same,outcome,[9],inactive
same,outcome,[10],inactive
same,outcome,[13],inactive
same,outcome,[14],inactive
same,AC50,[15],100 µM (active)
same,outcome,[16],inactive
same,outcome,[17],inactive
same,outcome,[18],inactive
same,outcome,[19],inactive
OC[C@@H](O)[C@@H](O)[C@H](O)[C@H](O)CO,outcome,[1],inactive
same,outcome,[2],inactive
same,outcome,[3],inactive
same,outcome,[4],inactive
same,outcome,[5],inactive
same,outcome,[6],inactive
same,outcome,[7],inactive
same,outcome,[8],inactive
same,outcome,[9],inactive
same,outcome,[10],inactive
same,outcome,[12],inactive
same,outcome,[13],inactive
same,outcome,[14],inactive
same,outcome,[15],inactive
same,outcome,[16],inactive
same,outcome,[17],inactive
same,outcome,[18],inactive
same,outcome,[19],inactive
O=c1c(O)c(-c2ccc(O)c(O)c2)oc2cc(O)cc(O)c12,AC50,[1],22.6 µM (active)
same,AC50,[2],68.1 µM (active)
same,outcome,[3],inactive
same,outcome,[4],inactive
same,outcome,[5],inactive
same,AC50,[6],48.6 µM (active)
same,outcome,[7],inactive
same,outcome,[8],inactive
same,outcome,[9],inactive
same,AC50,[10],7.83 µM (active)
same,outcome,[11],inactive
same,outcome,[12],inactive
same,outcome,[20],inactive
same,AC50,[13],26.5 µM (active)
same,outcome,[14],inactive
same,AC50,[15],5.8 µM (active)
same,AC50,[16],100 µM (active)
same,outcome,[17],inactive
same,outcome,[19],inactive
